Measurements as given in PubChem BioAssay AID2782 (National Center for Advancing Translational Sciences (NCATS), 2010).
Records with an inconclusive call do not appear. Where a call stands in place of a potency, no number is given. Active and inactive are the calls of the source. Calls come from the whole dose curve; as a rule, active = well fitted inhibition curve with a large enough effect in the polarisation, with a control signal flat (not every such curve was filed as active); inconclusive = small, poorly fitted or top-dose-only effect, or effect the other way, or a change in a side signal; inactive = no such curve, though single readings can be large or run the other way; the % refers to the polarisation.

Experiment: Confirmation of Inhibitors Targeting the Menin-MLL Interaction in MLL Related Leukemias: Competition With Texas Red Labeled MLL-derived Mutant Peptide
Conditions: fluorescence polarization, Texas Red MLL peptide displacement; series mostly up to 94.6 µM
Text: qHTS Assay for Inhibitors Targeting the Menin-MLL Interaction in MLL Related Leukemias
NIH Chemical Genomics Center [NCGC]
NIH Molecular Libraries Probe Centers Network [MLPCN]
Assay Submitter (PI): Jolanta Grembecka, Tomasz Cierpicki, University of Virginia
Translocations of the MLL (Mixed Lineage Leukemia) gene are frequently found in human leukemias affecting both children and adults. Fusion of MLL to one of more than 60 genes results in generation of oncogenic proteins upregulating Hox genes, which are vital to blood cell development. Patients harboring fusion of the MLL gene suffer from aggressive leukemias and respond poorly to available therapies. All of the oncogenic fusion proteins have a preserved N-terminal fragment of MLL that has been identified to interact with menin. It has been recently discovered that association with menin is critical to the leukemogenic activity of the MLL fusion oncoproteins. Selective targeting of the menin-MLL interaction could provide an attractive therapeutic approach to develop novel drugs for MLL-related leukemias. Small molecules blocking the menin-MLL interaction should reverse the oncogenic potential of MLL fusion proteins.
We have developed and optimized a fluorescence polarization-based assay for the identification of Menin-MLL inhibitors. The assay was run employing two different MLL-derived peptides. The present assay uses a 12 amino acid peptide labeled with fluorescein at its N-terminus. This peptide consists of the menin high affinity binding motif from MLL and is potently bound by menin. Another peptide with a mutated sequence, labeled with Texas Red, was used in parallel as a less stringent screen for inhibitors.
The present assay was run to confirm the activity of hits from the primary screen using the peptide with a mutated sequence, labeled with Texas Red.
The Menin protein, the MLL-wild type (w.t.) derived peptide (N-terminal 12 amino acids), the MLL-derived peptide labeled with Texas Red and the MLL-w.t. peptide labeled with Fluorescein were kindly supplied by laboratory of Dr. Jolanta Grembecka, University of Virginia. All protein and peptide solutions were stored in single use aliquots at -80C. The Eu3+ Cyrptate-conjugated mouse monoclonal antibody anti-6 Histidine (Eu3+-AB) and the Streptavidin-XL665 conjugate (XL665) were purchased from Cisbio International (Bedford, MA). All antibody and XL665 conjugate solution stocks were stored in single use aliquots at -20C. The Buffer components for all assays were purchased from Sigma-Aldrich (St. Louis, MO) and Invitrogen (Carlsbad, CA).
1. FP reaction buffer: 50 mM Tris-HCl pH 7.5, 50 mM NaCl, 1mM DTT.
Before use, 0.05% BSA is added.
2. Menin protein, MLL-w.t. labeled with fluorescein, MLL-mutant peptide labeled with texas red.
Stored in singe use aliquots at -80C.
3. MLL-w.t. unlabeled peptide as positive control: 10 uM final in FP buffer.
1. Prepare Menin at 200 nM, MLL-w.t.-fluorescein at 25 nM, and MLL-mutant-texas red at 50 nM mixture in FP buffer.
2. Prepare Menin at 200 nM, MLL-w.t.-fluorescein at 25 nM, MLL-mutant-texas red at 50 nM, and 10 uM MLL-w.t. unlabeled mixture in FP buffer.
3. Prepare MLL-w.t.-fluorescein at 25 nM and MLL-mutant-texas red at 50 nM mixture in FP buffer.
3. Dispense 4 ul per well of reagent in step 1 in columns 2, 4 - 48 in a black 1536 well plate, dispense 4 ul per well of reagents from steps 2 and 3 in columns 1 and 3 respectively. Incubate plate at ambient for 15 minutes.
4. Transfer 23 nl per well of compound to plate and incubate at ambient for 1 hr.
5. Read fluorescence polarization for each label using the PerkinElmer Envision.
Envision protocol for fluorescein: FITC FP Dual Enh Mirror, Excitation filter 480, Emission filter (1) P-pol 535, Emission filter (2) S-pol 535
Envision protocol for texas red: FP Dual Enh Mirror, Excitation filter 555, Emission filter (1) P-pol 632, Emission filter (2) S-pol 632
Potency is the fitted concentration of half-maximal effect.

| Structure (SMILES) | Potency |
| --- | --- |
| CCC(C)CCCCC(=O)N[C@@H](CCN)C(=O)N[C@H](C(=O)N[C@@H](CCN)C(=O)N[C@H]1CCNC(=O)C([C@@H](C)O)NC(=O)[C@@H](CCN)NC(=O)[C@H](CCN)NC(=O)[C@H](CC(C)C)NC(=O)[C@@H](CC(C)C)NC(=O)[C@H](CCN)NC1=O)[C@@H](C)O (stereo not given in full) | 7.94 µM (active) |
| CCOc1ccc(NC(=O)c2cccc(OC(=S)N3CCC(C)CC3)c2)cc1 | inactive |
| COc1cccc(NC(=O)N2CCCc3ccccc32)c1 | inactive |
| Cc1ccc(C2=NN(C(=O)c3ccccc3F)C(c3ccccc3F)C2)cc1 (stereo not given) | inactive |
| O=C1CCNc2c(Cl)cc(Cl)cc21 | inactive |
| CCCc1cc(=O)oc2c3c(c(Cl)cc12)OCN(CCCO)C3 | inactive |
| O=C(/C=C/c1ccccc1)c1cccs1 | inactive |
| N=C1c2ccccc2CN1c1ccc(N2CCOCC2)c(S(=O)(=O)Nc2ccc(Cl)cc2)c1 | 141 µM (active) |
| COc1ccccc1CC(=O)Nc1ccc(-c2noc(COc3ccc(Br)cc3)n2)cc1 | 71 µM (active) |
| CN(C)C(CNc1ncnc2sc3c(c12)CCCCC3)c1ccco1 (stereo not given) | 141 µM (active) |
| O=C(CCn1nc(-c2ccccc2)ccc1=O)N1CCN(c2ccccn2)CC1 | inactive |
| O=S(=O)(Nc1cccc(-c2cn3cccnc3n2)c1)c1ccccc1 | inactive |
| COc1cccc(OC)c1NC(=O)CN1CCN(C)CC1 | inactive |
| CCC(c1nnnn1Cc1ccc(F)cc1)N1CCN(C2CCCCC2)CC1 (stereo not given) | 35.5 µM (active) |
| CCOc1ccc(-c2nn(-c3ccccc3)cc2/C=C2\SC(N)=NC2=O)cc1C | inactive |
| Cc1ccccc1-c1n[nH]c(=S)n1C | inactive |
| CCCC(c1nnnn1Cc1ccco1)N1CCN(C2CCCC2)CC1 (stereo not given) | 79.4 µM (active) |
| O=C(C1CCCN(Cc2cccc(Cl)c2)C1)N1CCCCC1 (stereo not given) | inactive |
| Cc1c(F)cccc1NS(=O)(=O)c1ccc2c(c1)c(C)cc(=O)n2C | inactive |
| Cc1cc(N/N=C/c2ccc(O)cc2)c2cccc(C)c2n1 | 71 µM (active) |

| Structure (SMILES) | Potency |
| --- | --- |
| OC(c1ccccn1)(c1ccccn1)c1ccccn1 | inactive |
| O=C(COC(=O)c1ccc(NS(=O)(=O)c2cccs2)cc1)Nc1nc2c(F)c(F)c(F)cc2s1 | 14.2 µM (active) |
| CCCC(=O)NC(c1ccccc1Cl)c1ccc2cccnc2c1O (stereo not given) | inactive |
| COc1cc2c(cc1NC(=S)NC(=O)c1c(OC)cccc1OC)oc1ccccc12 | 11.2 µM (active) |
| N=c1oc2ccccc2cc1-c1nc(-c2ccc(Cl)cc2)cs1 | inactive |
| O=C(CC(Sc1ccc(Br)cc1)C(=O)O)c1ccc(F)cc1 (stereo not given) | inactive |
| O=[N+]([O-])c1ccc(S(=O)(=O)c2ccccc2)nc1 | inactive |
| CNC[C@H](CC1CCCCC1)NC[C@H](Cc1ccccc1)NCCC12CC3CC(CC(C3)C1)C2 | 63.1 µM (active) |
| CC1(C)CN=C(N2CCN(c3ncnc4sc5c(c34)CCCC5)CC2)S1 | 14.2 µM (active) |
| CCOC(=O)N1CCN(C(=O)c2oc3ccc(S(=O)(=O)N(CC)CC)cc3c2C)CC1 | inactive |
| COc1ccc(N(C(=O)c2ccncc2)S(=O)(=O)c2ccc(Cl)cc2)cc1 | inactive |
| CCCC(c1nnnn1Cc1cccs1)N1CCN(C2CCCC2)CC1 (stereo not given) | 112 µM (active) |
| COc1ccc(OC)c(C(c2c(C)[nH][nH]c2=O)c2c(C)[nH][nH]c2=O)c1 | inactive |
| CCN1CCN(CC(=O)Nc2ccc(C(C)=O)cc2)CC1 | inactive |
| CN(C)c1ccc(N=Nc2ccc(C(=O)O)cc2)cc1 | 141 µM (active) |
| Cc1nc(N2CCN(C)CC2)c2c3c(sc2n1)CCCC3 | 126 µM (active) |
| O=C(CCN1CCN(c2ccc([N+](=O)[O-])cc2)CC1)c1ccc(Cl)cc1 | inactive |
| CCOC(=O)C1CCN(CC(O)COCc2ccccc2)CC1 (stereo not given) | inactive |
| CCn1ncc(C(=O)Nc2cc(C)on2)c1C | inactive |
| O=C(NNCS(=O)(=O)O)c1ccncc1 | inactive |
